Laboratory results taken from PMC4336329 (PLoS ONE, 2015).
The whole screen tested about 310,000 compounds, of which about 14,000 (4.5%) showed an effect of 50% or more. Effects have a minus sign here. The sample holds strong results, similar compounds and a random draw of the others, so the mix is not that of the screen.

molecular target: human ether-à-go-go-related gene (hERG) potassium channel (human, UniProt Q12809); assay: primary screen, population patch clamp on CHO cells stably expressing hERG; higher = less effect of the substance
Sequence (Q12809 whole entry, looked up): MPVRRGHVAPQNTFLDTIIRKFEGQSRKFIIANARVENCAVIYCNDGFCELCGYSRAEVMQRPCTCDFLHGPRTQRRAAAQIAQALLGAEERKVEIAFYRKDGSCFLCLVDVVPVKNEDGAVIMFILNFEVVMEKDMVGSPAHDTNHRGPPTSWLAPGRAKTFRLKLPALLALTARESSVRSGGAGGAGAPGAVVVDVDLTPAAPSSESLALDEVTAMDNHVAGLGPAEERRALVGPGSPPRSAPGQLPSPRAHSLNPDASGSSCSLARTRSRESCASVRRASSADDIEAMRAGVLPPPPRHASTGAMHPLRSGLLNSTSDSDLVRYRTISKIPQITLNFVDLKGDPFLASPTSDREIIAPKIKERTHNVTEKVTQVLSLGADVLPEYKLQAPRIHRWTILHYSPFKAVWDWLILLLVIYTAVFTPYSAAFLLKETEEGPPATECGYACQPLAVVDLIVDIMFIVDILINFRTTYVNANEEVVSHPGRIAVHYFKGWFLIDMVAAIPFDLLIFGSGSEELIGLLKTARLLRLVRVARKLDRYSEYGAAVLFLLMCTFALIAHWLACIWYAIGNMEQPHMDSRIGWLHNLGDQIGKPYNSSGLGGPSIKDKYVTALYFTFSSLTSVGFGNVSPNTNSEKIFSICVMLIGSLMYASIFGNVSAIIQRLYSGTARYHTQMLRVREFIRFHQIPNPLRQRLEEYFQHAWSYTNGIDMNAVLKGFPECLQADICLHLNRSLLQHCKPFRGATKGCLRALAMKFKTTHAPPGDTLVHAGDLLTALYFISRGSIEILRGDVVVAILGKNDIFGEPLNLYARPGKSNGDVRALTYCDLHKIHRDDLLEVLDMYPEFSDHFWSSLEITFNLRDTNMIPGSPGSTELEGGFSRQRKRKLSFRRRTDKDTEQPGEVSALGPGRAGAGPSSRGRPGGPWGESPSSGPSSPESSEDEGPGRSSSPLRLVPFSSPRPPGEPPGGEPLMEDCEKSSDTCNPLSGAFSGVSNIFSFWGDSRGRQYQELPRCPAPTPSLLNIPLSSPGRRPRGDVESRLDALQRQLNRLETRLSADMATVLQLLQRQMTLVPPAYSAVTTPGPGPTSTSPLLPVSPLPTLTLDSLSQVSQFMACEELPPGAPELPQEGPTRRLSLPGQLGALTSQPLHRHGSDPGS
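Note: peak tail current of the secondary pulse compared with the same well before compound.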

SMILES	hERG current change (%, negative = inhibition) at 10uM [%]
Cc1cc2n(c(=O)c1C#N)CCCN2c1cccc(Cl)c1	-65
O=S(=O)(NC1CCN(Cc2ccccc2)CC1)c1ccc(Cl)cc1	-41.3
CC(C)COC(=O)Nc1ccccc1C(=O)N1CCOCC1	9.75
COc1ccc(OC)c(NC(=O)NNC(=O)c2cc3occc3[nH]2)c1	14.3
O=c1c2cc(NC(=S)NCCCN3CCC(Cc4ccccc4)CC3)ccc2nc2n1CCCCC2	-82.1
CN(Cc1c(C(=O)N/N=C/c2cccc(O)c2)nnn1-c1nonc1N)C1CCCCC1	-2.25
CCOCCCN(C(=O)Cn1nnc(-c2ccc(OC)c(OC)c2)n1)C(C(=O)NCC1CCCO1)c1ccc(F)cc1 (stereo not shown)	-12.8
COc1cc(C(CCN2CCOCC2)c2c(OC)cc(OC)c3c(C)cc(=O)oc23)cc(OC)c1OC (stereo not shown)	-79.3
COc1ccc(-c2cc(C(=O)NCCCN3CCOCC3)c3ccccc3n2)cc1OC	-7.5
CCOC(=O)C1(CCc2ccccc2)CCN(Cc2ccn[nH]2)CC1	-72.5
O=C(c1cc2c(s1)-c1ccccc1OC2)N1CCCC1	-4.69
COc1ccc(N(C)S(=O)(=O)c2ccc(Cl)c(C(=O)NCC(C)(C)N3CCOCC3)c2)cc1	-41.5
CCCCN(C)CCNC(=O)CCn1nc(-c2ccc(Cl)cc2)ccc1=O	-67.1
CC(CCc1ccccc1)NCc1cccc2ccccc12.O=C(O)C(=O)O (stereo not shown)	-60.9
Fc1ccccc1C1c2[nH]c3ccccc3c2CCN1Cc1cccn1-c1ncccn1 (stereo not shown)	-50.6
O=C(C1CC(=O)N(c2ccc(F)cc2)C1)N1CCC(c2nc3ccccc3[nH]2)CC1 (stereo not shown)	-63.8
Cc1ccc(N2C(=O)CC(NCc3ccc4c(c3)OCO4)C2=O)cc1Cl (stereo not shown)	-54.8
C/C(=N\NC(=O)CNc1cccc2ccccc12)c1ccccc1	10.2
CN1/C(=C\P(=O)(N(C)C)N(C)C)C(C)(C)c2ccccc21	-6.64
COc1ccc(C(=O)NN(C)c2nc(-c3ccccc3)nnc2C(F)(F)F)cc1	7
COc1ccc(CCn2c(=N)c(S(=O)(=O)c3ccccc3)cc3c(=O)n4ccccc4nc32)cc1	10.9
Cc1cccn2c(Nc3ccccc3)c(-c3ccccn3)nc12	1.81

SMILES	hERG current change (%, negative = inhibition) at 10uM [%]
COc1ccc(/C=C/C(=O)c2ccc(Cl)s2)cc1O	1.69
Cc1cccc(NC(=S)NC2CC3CCCC(C2)N3Cc2cccs2)c1 (stereo not shown)	-35.9
COc1ccc(OCC(Cn2cnc3ccccc32)OC(C)=O)cc1.Cl (stereo not shown)	-26
O=C(Nn1c(SCc2cccc([N+](=O)[O-])c2)nc2ccccc2c1=O)c1ccccc1	-1.31
Cc1ccc(CSc2ccc(S(=O)(=O)N3CCOCC3)cn2)cc1	-10.2
Fc1ccccc1OCCCCCCN1CCCC1	-38.2
O=C1Nc2ccccc2N(O)N1c1cc(-c2ccc(Cl)cc2)[nH]n1	22.9
Cc1cc(C)n2ncc(-c3cccc(Br)c3)c2n1	5.79
CCOC(=O)C1(CCOC)CCN(C(=O)Cc2ccc3ccccc3c2)CC1	-0.72
CCOC(=O)N1CCN(C(=O)c2ccc(OCC)cc2)CC1	-28.3
CC1Cc2ccccc2N1S(=O)(=O)c1cccc(C(=O)NCCCO)c1 (stereo not shown)	-27.9
Cc1ccc(C(=O)c2ccccc2C(=O)O)c(O)c1	1.4
C/C=C(\C)C(=O)OC1C(C)=C2C(C1OC(=O)CCCCC)C(C)(OC(C)=O)CC(OC(=O)CCC)C1(O)C2OC(=O)C1(C)O (stereo not shown)	-6.49
Cc1ccc(N2CC(O)Cn3c2nc2c3c(=O)[nH]c(=O)n2C)cc1 (stereo not shown)	13.3
CCCCN(C)CCNC(=O)CN1C(=O)CSc2ccc(S(=O)(=O)N3CCCC3)cc21	-3.28
Cc1ccc(C(=O)Nc2ccccc2C(=O)O)cc1S(=O)(=O)NCc1ccccc1	9.8
O=C(CCN1C(=O)c2ccccc2C1=O)NCCCn1ccnc1	11.3
Cc1cc(C)c(NC(=O)C2CCCN2CCO)c(C)c1 (stereo not shown)	-14.5
CCC1C(=O)CC(c2ccc([N+](=O)[O-])cc2)NC1c1ccc([N+](=O)[O-])cc1 (stereo not shown)	-76.3
CN1CCN(NC(=O)c2cc(-c3ccccn3)nc3ccccc23)CC1	14
COc1ccc(O)c(C(=O)/C=C/c2cc3ccccc3o2)c1	7.22
